Laboratory results published in the supplement of paper PMC13380429.
Unmarked numbers belong to inactive results.

tested on: Vero E6 infected with SARS-CoV-2; assay: inhibition of SARS-CoV-2 cytopathic effect; higher = more antiviral protection, active = above 15; settings: 833.33 nM; 48 h

Row | SMILES | inhibition of SARS-CoV-2 cytopathic effect [%]
1 | C[C@@H](N[C@H]1CCCC[C@@H]1NC(=O)c1ccc(Cl)cc1)c1cccc2ccccc12 [Calhex-231] | 5.65
2 | CC(C)Oc1ccc(-c2nc(-c3cccc4c3CC[C@H]4NCCC(=O)O)no2)cc1C#N | 2.4
3 | CC(C)(C(=O)O)c1ccc(C(=O)CCCN2CCC(OC(c3ccccc3)c3ccccc3)CC2)cc1 [carebastine] | -2.56
4 | CCCCCCCCCCCCCCCC(=O)OC(C)C [isopropyl-palmitate] | 1.48
5 | Cc1cccn2c(=O)c(/C=C(\C#N)c3nc4ccccc4s3)c(Oc3ccc(F)cc3)nc12 | -1.93
6 | Cc1ccccc1C(C(=O)NC1CCCCC1)N(C(=O)Cn1ccnc1C)c1cccc(F)c1 (stereo not given) | 1.79
7 | NC1=NCC2c3ccccc3Cc3ccccc3N12 (stereo not given) [epinastine] | 7.29
8 | CCC1(c2c[nH]cn2)Cc2ccccc2C1 [atipamezole] | 2.4
9 | COc1cc(O)c(C(=O)c2ccccc2)cc1S(=O)(=O)O [sulisobenzone] | -2.93
10 | O=C([O-])CN1CCN(CC(=O)[O-])CCN([C@H](CO)[C@H](O)CO)CCN(CC(=O)[O-])CC1.[Gd+3] (racemic) [gadobutrol] | 0.17
11 | c1cnc2c([O][Ga]([O]c3cccc4cccnc34)[O]c3cccc4cccnc34)cccc2c1 [gallium-triquinolin-8-olate] | 4.98
12 | CN(C)CC[C@H](CSc1ccccc1)Nc1ccc(S(=O)(=O)NC(=O)c2ccc(N3CCN(Cc4ccccc4-c4ccc(Cl)cc4)CC3)cc2)cc1[N+](=O)[O-] | -16.3
13 | CCOC(=O)[C@@](C)(N)Cc1ccc(O)c(O)c1 [methyldopate] | 1.46
14 | O=C1NCCN1c1ncc([N+](=O)[O-])s1 [niridazole] | -1.39
15 | COc1ccc(C(=O)NCc2cccnc2)cc1C(=O)NCc1cccnc1 [picotamide] | 0.22
16 | CNc1cc2[nH]c(=O)n(-c3ccc(NC(=O)NS(=O)(=O)c4ccc(Cl)s4)cc3)c(=O)c2cc1F [elinogrel] | 3.74
17 | COc1cc(C[C@H]2C(=O)OC[C@@H]2Cc2ccc(OC)c(OC)c2)ccc1O [arctigenin] | 0.01
18 | CCN(CC)C(=O)/C(C#N)=C/c1cc(O)c(O)c([N+](=O)[O-])c1 [entacapone] | -2.41

Row | SMILES | inhibition of SARS-CoV-2 cytopathic effect [%]
19 | NS(=O)(=O)c1cc2c(cc1Cl)N=C(CSCc1ccccc1)NS2(=O)=O [benzthiazide] | 2.56
20 | O=c1sn(-c2cccc3ccccc23)c(=O)n1Cc1ccccc1 [tideglusib] | 0.87
21 | C#C[C@]1(OC(=O)CCCCCC)CC[C@H]2[C@@H]3CCC4=CC(=O)CC[C@@H]4[C@H]3CC[C@@]21C [norethisterone-enanthate] | -1.87
22 | O=C(O)C(O)C(O)C(=O)O (stereo not given) [tartaric-acid] | -1.6
23 | O[C@H]1CC[C@H](Nc2nc(-c3ccccc3)nc3[nH]ccc23)CC1 | -1.49
24 | O=C(NCC(=O)N1CCCC1)Nc1ccc2cnccc2c1 | 1
25 | CC1(C)NC(=O)N(c2ccc([N+](=O)[O-])c(C(F)(F)F)c2)C1=O [nilutamide] | -2.17
26 | CC(=O)CC(=O)O [lithium-acetoacetate] | 1.82
27 | Cc1ncc(Cl)cc1NCc1ccc(C(=O)N[C@@H](CC2CCCC2)C(=O)NC2CC2)s1 | -0.57
28 | CCCC(=O)Nc1cccc(NC(=O)c2ccccc2Br)c1 | -1.59
29 | CCCCCCCCCCCCCCOc1ccc(C(=O)O)o1 | -0.07
30 | Cn1c(-c2ccccc2)nnc1S(C)(=O)=O | -0.57
31 | CCCOc1ccc2[nH]c(NC(=O)OC)nc2c1 [oxibendazole] | -2.39
32 | CC[N+]1(C)CCCC(OC(=O)C(O)(c2ccccc2)c2ccccc2)C1 (stereo not given) [pipenzolate] | -0.83
33 | CCCn1c(=O)c2[nH]c(-c3cnn(Cc4cccc(C(F)(F)F)c4)c3)nc2n(CC)c1=O | -0.96
34 | C[n+]1cccc(C(=O)[O-])c1 [trigonelline] | 1.44
35 | O=C(O)Cc1sc(-c2ccccc2)nc1-c1ccc(Cl)cc1 [fentiazac] | 0.61
